Experimental data as given in PubChem BioAssay (EPA / NIEHS).
Active and inactive are the calls of the source. The calls were made as follows: active = hit-call score of the fitted dose curve at least 0.9, where 1 is the maximum; inactive = score below 0.9.

Assay: ATG_VDRE_CIS: Attagene CIS-FACTORIAL HepG2 Assay for human Vitamin D Receptor Element (VDRE) (AID 2282968)
Conditions: HepG2 VDRE cis-reporter transcription, actives raise or lower the signal
Description: ATG_CIS is a cell-based, multiplexed-readout assay that uses HepG2, a human liver cell line, with measurements taken at 24 hours after chemical dosing in a 24-well plate.ATG_VDRE_CIS is one of 52 assay component(s) measured or calculated from the ATG_CIS assay. It is designed to make measurements of mRNA induction, a form of inducible reporter, as detected with fluorescence intensity signals by Reverse transcription polymerase chain reaction (RT-PCR) and Capillary electrophoresis technology.Data from the assay component ATG_VDRE_CIS was analyzed into 1 assay endpoint. This assay endpoint, ATG_VDRE_CIS, was analyzed with bidirectional fitting relative to DMSO as the negative control and baseline of activity. Using a type of inducible reporter, measures of mRNA for gain or loss-of-signal activity can be used to understand the reporter gene at the transcription factor-level as they relate to the gene VDR. Furthermore, this assay endpoint can be referred to as a primary readout, because this assay has produced multiple assay endpoints where this one serves a reporter gene function. To generalize the intended target to other relatable targets, this assay endpoint is annotated to the nuclear receptor intended target family, where the subfamily is non-steroidal.
Human liver HepG2 cells are transiently transfected with multiple reporter transcription units (MRTUs) in 6-well plates using FuGene 6 reagent (Roche; 3 ml FuGene/1 mg DNA). The MRTU constructs are regulated by a cis-regulating element (promoter). […] A major difference between the CIS and TRANS system is that in CIS activities of endogenous TFs are measured, whereas the TRANS assay evaluates changes in activities of exogenous, chimeric NR-Gal4 proteins. […] At the end of 24 hour incubation, total RNA was isolated using TriZol reagent (Invitrogen). The isolated RNA is then reverse-transcribed using oligo(dT) primer and Mo-MLV reverse transcriptase (Invitrogen) with DNAse I (Ambion) treatment for 30 min. The one-tenth of the produced cDNA was amplified by PCR using Taq DNA polymerase (Invitrogen) and two reporter sequence-specific primers. The PCR products were fluorescently labeled by primer extension with 6-arboxyfluorescein (6-FAM) 5'-labeled reporter sequence-specific primer (2 min at 95 C, 20 s at 68 C and 10 min at 72 C) and these products were digested with 5U of HpaI (New England Biolabs) for 2h at 37 C. The fragments were purified using Qiaquick PCR columns (Qiagen), analyzed on an ABI 3130xL genetic analyzer (Applied Biosystems) with peak positions identified by using a set of X-rhodamine (ROX)-labeled MapMarker1000 molecular weight standards (BioVentures). The raw capillary electrophoresis data was processed using Attagraph software (Attagene).

SMILES	AC50	outcome
Cc1cccc(OP(=O)(Oc2cccc(C)c2)Oc2cccc(C)c2)c1	4.85 µM (active)	
CCCSP(=S)(OCC)Oc1ccc(SC)cc1 (stereo not given)	4.63 µM (active)	
OCC(c1ccc(Cl)cc1)c1ccc(Cl)cc1		inactive
CCCCCCCCCCCCN(C)C	33.4 µM (active)	
O=C(NC(=O)c1c(F)cccc1F)Nc1cc(Cl)c(F)c(Cl)c1F		inactive
O=NN1CCCCCC1		inactive
CCCCN(CCCC)C(=S)S	24.3 µM (active)	
CC(C)(C#N)N=NC(C)(C)C#N		inactive
CCCCCCCCBr		inactive
Clc1cc(C(Cl)(Cl)Cl)cnc1Cl		inactive
Clc1ccc(C(Cl)(Cl)Cl)cn1		inactive
OC(c1ccc(Cl)cc1)(c1ccc(Cl)cc1)c1cccnc1		inactive
O=C(CBr)c1ccc(O)cc1		inactive
CCC[CH2][Sn]([Cl])([Cl])[CH2]CCC	1.24 µM (active)	
O=C(Nc1ccc(Br)cc1)c1cc(Br)cc(Br)c1O	6.47 µM (active)	
CCOP(=S)(OCC)O/N=C(\C#N)c1ccccc1		inactive
Brc1c(Br)c(Br)c(Oc2c(Br)c(Br)c(Br)c(Br)c2Br)c(Br)c1Br		inactive
CC(C)=CC1C(C(=O)OCc2cccc(Oc3ccccc3)c2)C1(C)C (stereo not given)		inactive
CC(c1ccccc1)(c1ccc(O)cc1)c1ccc(O)cc1	1.8 µM (active)	
CC(C)[C@@H](Nc1ccc(C(F)(F)F)cc1Cl)C(=O)OC(C#N)c1cccc(Oc2ccccc2)c1 (stereo not given in full)	0.734 µM (active)	

SMILES	AC50	outcome
C[N+](C)(C)Cc1ccccc1		inactive
O=CCCl	32.3 µM (active)	
O=C(O)COc1ccc(Cl)cc1		inactive
CNC(=O)N(C)c1nc2ccccc2s1		inactive
C[C@H]1C(=O)O[C@@H]2CCN3CC=C(COC(=O)[C@](C)(O)[C@]1(C)O)[C@H]23		inactive
CCOC(=O)OC1=C(c2cc(C)ccc2C)C(=O)NC12CCC(OC)CC2 (stereo not given)		inactive
C=CCc1ccccc1O		inactive
O=C(CCl)Nc1ccccc1	43.7 µM (active)	
CCCCCCCCCCCCCl		inactive
Cc1cc(Cl)ccc1OCCCC(=O)O		inactive
ClCc1ccccc1CCl	13.5 µM (active)	
O=C(O)COc1cc(Cl)c(Cl)cc1Cl		inactive
C1CCC(C2CCCCC2)CC1		inactive
O=[N+]([O-])c1ccc(Nc2ccccc2)cc1	19.2 µM (active)	
CN(C)c1ccc(N=O)cc1		inactive
CCOP(=O)(OCC)SCCSCC		inactive
CCC[CH2][Sn]([CH2]CCC)([CH2]CCC)[CH2]CCC	4.44 µM (active)	
CC[N+](CC)(CC)CC		inactive
CCN(N=O)C(N)=O		inactive
OC[P+](CO)(CO)CO		inactive
